Sampled rows, rich in hits. Any-hit rate of the full collection: about 11%.
USP17 inh: inhibitors of human USP17 deubiquitinase; A8MUK1; purified USP17, Ub-rhodamine cleavage fluorescence, 3 h; inhibition, % at 50 µM; 47,000 compounds, 6.5% hits; AID 1645855
USP28 inh: inhibitors of human USP28 deubiquitinase; purified USP28, Ub-rhodamine cleavage fluorescence, 30 min; 47,000 compounds, 3% hits; Q96RU2; inhibition, % at 25 µM
USP30 block: inhibitors of human USP30 deubiquitinase. purified USP30, Ub-rhodamine cleavage fluorescence. inhibition, % at 25 µM. 47,000 compounds, 5.3% hits. Q70CQ3
OTUD3 inh: blocks human OTUD3 ubiquitin-rhodamine cleavage | Q5T2D3 | purified OTUD3, Ub-rhodamine fluorescence, 2 h | inhibition, % at 25 µM | 47,000 compounds, 0.7% hits | AID 1645858
Active calls of the source: *; i = inactive. Cut-off read from the data, not from the text of the source: active = inhibition above about 30%; inactive = the rest.

SMILES	USP17 inh	USP28 inh	USP30 block	OTUD3 inh
C/C=C(\C)[C@H]1C=C[C@H]2C[C@@H](C)C[C@@H](C)[C@@H]2[C@H]1/C(O)=C1\C(=O)NC(CC(C)(O)C(=O)O)C1=O (stereo partly drawn)	-22	4	-9	2
CC1(C)CC(n2[nH]c(=O)c3c2NC(=O)CSC3c2ccccc2)CCO1 (stereo not drawn)	11	11	33*	17
O=C1CSC(c2ccc(F)cc2)c2c(n(C3CCCCCC3)[nH]c2=O)N1 (stereo not drawn)	17	11	30*	8
O=c1c2ccccc2nc(/C=C/c2ccco2)n1-c1ccccc1Cl	-82	-138	i	-118
c1cnc(NC[C@@H]2OC[C@H]3CN(Cc4ccco4)CC[C@H]32)nc1	-25	-24	-44	-22
CN1CC(C(=O)NCCc2ccncc2)C2(CCOCC2)C1 (stereo not drawn)	4	10	21	11
CC(C)c1cc2c(c(O)c1O)C1(C(=O)O)CCCC(C)(C)C1CC2 (stereo not drawn)	88*	53*	81*	46*
COc1ccc(C2SCC(=O)Nc3c2c(=O)[nH]n3C2CCCCC2)cc1 (stereo not drawn)	68*	4	11	4
O=C1CSC(c2ccc(Cl)cc2)c2c(n(C3CCCC3)[nH]c2=O)N1 (stereo not drawn)	5	-5	0	0
C=C1[C@@H](C)[C@H]2[C@H](Cc3ccccc3)NC(=O)C23[C@H](OC(C)=O)/C=C/[C@](C)(O)C[C@@H](C)C/C=C/[C@H]3[C@@H]1O (stereo partly drawn)	1	4	12	3
COC(C)[C@](O)(C(=O)OCC1=CCN2CC[C@@H](O)[C@@H]12)C(C)C (stereo partly drawn)	16	15	21	12
CC(C)c1cc2c(c(O)c1O)[C@@]1(C(=O)O)CCCC(C)(C)[C@@H]1CC2	79*	39*	57*	36*
O=S1(=O)Cc2cnc(NCC3CC3)nc2[C@H]2CN(CC3CC3)C[C@H]21	-4	-1	-3	-3
Cc1ccc(C2SCC(=O)Nc3c2c(=O)[nH]n3C2CCOC(C)(C)C2)cc1 (stereo not drawn)	3	-6	0	-4
CN1C(=O)[C@]23CC4=CC=C[C@H](O)[C@H]4N2C(=O)[C@@]1(CO)SS3	-18	-16	50*	-11
CN1C(=O)OC2(CCN(Cc3cccc(C#N)c3)CC2)c2ccccc21	-9	-4	-19	-17
CCC(CC(C)C(=O)O)C(=O)CC/C1=C/C(C)C/C(C)=C/C(C)C(O)C(C)CCC(CCCC/C=C/C(C)CCC(C)OC(=O)CC(CC(=O)O)C(=O)O)OC(=O)CC(C(=O)O)CC(=O)OC1 (stereo not drawn)	0	0	32*	3
N#CCc1c[nH]c2ccccc12	-18	-27	-146	-35
CCCCNC(=O)c1cc2cccnc2n(Cc2ccccc2)c1=O	69*	28	24	10

High-throughput results: PubChem, Buhrlage Lab, Dana-Farber Cancer Institute and Novartis Institutes for BioMedical Research (Cambridge, Mass)
